Compound activity as filed in PubChem.
OPRM1-OPRD1 inv – inverse agonists of human mu-delta opioid receptor heterodimerization | AID 504357 | cell-based MOR-DOR heterodimer luminescence, inverse agonism | 340,000 tested, 0.21% active | P35372+P41143 | inhibition, % at 9.3 µM; in the data active means inhibition above about 22%, passing the limit was not always enough;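 further: 0% = cells with DMSO and 100% = wells without cells with DMSO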
Target sequence (P35372 whole entry, looked up): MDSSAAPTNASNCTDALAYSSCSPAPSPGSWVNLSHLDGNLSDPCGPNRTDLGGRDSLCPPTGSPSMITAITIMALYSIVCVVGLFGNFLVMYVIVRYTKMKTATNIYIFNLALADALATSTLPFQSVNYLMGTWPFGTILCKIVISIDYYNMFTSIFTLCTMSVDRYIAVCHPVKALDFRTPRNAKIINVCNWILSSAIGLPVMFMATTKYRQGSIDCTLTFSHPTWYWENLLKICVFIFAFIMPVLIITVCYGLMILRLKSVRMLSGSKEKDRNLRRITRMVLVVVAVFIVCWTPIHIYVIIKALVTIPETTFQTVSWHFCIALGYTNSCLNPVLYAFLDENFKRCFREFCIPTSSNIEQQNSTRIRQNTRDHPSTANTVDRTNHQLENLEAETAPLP
Target sequence (P41143 whole entry, looked up): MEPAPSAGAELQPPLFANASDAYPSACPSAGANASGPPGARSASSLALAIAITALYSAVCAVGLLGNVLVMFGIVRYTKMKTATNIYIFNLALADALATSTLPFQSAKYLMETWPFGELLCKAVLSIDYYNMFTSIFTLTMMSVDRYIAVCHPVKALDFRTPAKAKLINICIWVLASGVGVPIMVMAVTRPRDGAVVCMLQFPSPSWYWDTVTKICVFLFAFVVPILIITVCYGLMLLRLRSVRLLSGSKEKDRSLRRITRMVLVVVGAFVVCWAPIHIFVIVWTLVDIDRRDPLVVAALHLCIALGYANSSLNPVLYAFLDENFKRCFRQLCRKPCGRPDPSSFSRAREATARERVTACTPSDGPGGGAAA
OPRM1-OPRD1 ag – agonists of human mu-delta opioid receptor heterodimerization | 340,000 tested, 0.3% active | P35372+P41143 | cells, OPRM1-OPRD1 heterodimerization, luminescence | activation, % at 9.3 µM | AID 504326; in the data active means activation above about 18%;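 further: 0% = vehicle-treated cells and 100% = reference agonist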
HTR5A ag – HTR5A agonism, opioid heterodimer counter-screen; P47898; HTR5A agonist assay, luminescence, cell-based; activation, % at 9.3 µM; 340,000 tested, 0.61% active; in the data active means activation mostly above about 9.5%, no sharp cut-off; inactive means mostly below about 7.6%;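 further: 0% = cells with vehicle only and 100% = reference agonist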
HTR5A inv ctr – HTR5A inverse agonism, opioid heterodimer counter-screen | inhibition, % at 9.3 µM | HTR5A cell line, luminescence | P47898 | 340,000 tested, 0.083% active; in the data active means inhibition mostly above about 23%, no sharp cut-off; inactive means mostly below about 18%;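 further: 0% = cells with DMSO and 100% = no-cell wells with DMSO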
OPRM1-D1 inv cf – OPRM1-OPRD1 heterodimer inverse agonism, confirmation; AID 504900; 580 tested, 20% active; shares compounds with OPRM1-OPRD1 inv; inhibition, % at 9.3 µM; cells expressing OPRM1/OPRD1 heterodimer, luminescence; in the data active means inhibition above about 32%;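 further: 0% = cells with DMSO and 100% = wells lacking cells with DMSO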
HTR5A inv count – counter-screen for OPRM1-OPRD1 inverse agonists: human HTR5A inverse agonism. shares compounds with OPRM1-OPRD1 inv. HTR5A-expressing cells, luminescence. inhibition, % at 9.3 µM. 580 tested, under 10 active. AID 504914; call rule not given here;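 further: 0% = cells with DMSO and 100% = no-cell wells with DMSO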
An asterisk follows results filed as active; i = inactive; nt = no result shown. Only some compounds are listed: those with a hit (about 1.1% of all), similar ones and a draw of the others.

SMILES	OPRM1-OPRD1 inv	OPRM1-OPRD1 ag	HTR5A ag	HTR5A inv ctr	OPRM1-D1 inv cf	HTR5A inv count
Cc1ccc(N2CC(C(=O)N3CCCCCC3)CC2=O)cc1 (centres undefined)	9.8	-1.8	6.3	-4.7	nt	nt
CCOc1ncccc1C(=O)Nc1cc(S(=O)(=O)N2CCCCCC2)ccc1OC	14.0	-2.9	1.6	1.0	nt	nt
CCN1C(=O)CS/C1=N\S(=O)(=O)c1ccc(Cl)cc1	4.6	-0.9	0.2	-0.7	nt	nt
CNC(=O)c1cc(C(=O)c2ccccc2Br)c[nH]1	16.2	-3.5	-2.9	10.4	nt	nt
COC(=O)c1ccc(NS(=O)(=O)c2ccc(S(=O)(=O)N3CCOCC3)cc2)cc1	6.4	-1.5	3.6	-8.9	nt	nt
CC(/C=N\NC(=O)c1ccc2c(c1)OCO2)c1ccccc1 (centres undefined)	18.3	-3.5	1.6	-4.3	nt	nt
CCCCN(C(=O)C1CCCC1)C1CCS(=O)(=O)C1 (centres undefined)	-33.1	5.0	7.4	-16.1	nt	nt
O=C(Nc1ccc(O)c(-c2nc3ccccc3s2)c1)c1cccs1	35.5*	-5.9	-4.8	12.9	4.4	2.9
CCn1c(Cl)c(C=O)s/c1=N\S(=O)(=O)c1ccccc1	33.5*	-6.3	-2.2	6.1	19.7	16.5
COc1ccc(N=C2C(=O)Nc3ccccc32)cc1	50.1*	-9.4	-1.9	7.8	19.6	-15.1
CN(C)c1ccc(/C=C2\SC(=S)N(Nc3ncc(C(F)(F)F)cc3Cl)C2=O)cc1	18.0	-3.6	3.3	-10.0	nt	nt
CC(C)(C)c1ccc(OCC(=O)NNC(=S)NC(=O)c2ccccc2[N+](=O)[O-])c(Br)c1	32.5*	-6.3	-4.5	16.4	17.0	4.3
O=C(COC(=O)c1cccnc1)c1ccc(Cl)c(Cl)c1	56.9*	-9.6	-5.8	7.3	-149.7	-11.3
CSC1=C(C#N)C(c2ccccc2Cl)C2=C(N1)c1ccccc1C2=O (centres undefined)	14.2	-2.8	-6.4	-4.6	nt	nt
CCOc1ccc(C=NNC(=O)c2cccc3ccccc23)cc1OCC	-1.7	0.4	-4.7	17.8	nt	nt
O=C(COc1ccc(F)cc1)NCCNC(=O)COc1ccc(F)cc1	8.4	-2.0	-1.2	3.3	nt	nt
Cc1cc(C)cc(NC(=O)c2cccc3c2C(=O)N(C2CCCCC2)C3)c1	9.1	-1.8	1.3	16.5	nt	nt
CCNC(=S)NNC(=O)CSc1nc2ccccc2n1C	38.3*	-7.7	-2.7	7.0	-15.3	16.7
COc1ccc(S(=O)(=O)NNc2nc(C)cc(C)n2)cc1[N+](=O)[O-]	45.5*	-8.2	1.9	0.1	54.5*	2.3
CC(C)(C)C(=O)NC(=S)NNC(=O)c1ccc(Cl)cc1Cl	38.5*	-7.7	-4.5	13.2	15.5	16.9
O=C(O)c1ccc2nc3c(nc2c1)-c1ccccc1C3=O	41.5*	-8.8	11.4	21.9	45.8*	12.1
CCOC(=O)[C@@H]1[C@H]2COc3cc(OC)ccc3[C@H]2N2C(=O)N(c3cccc(F)c3)C(=O)[C@]12C	14.1	-2.4	-0.6	5.5	nt	nt
Cc1ccc(C(O)(C(=O)NN(C(=O)c2ccccc2)c2ccccc2)c2ccc(C)cc2)cc1	-9.4	1.7	0.4	0.8	nt	nt
CCOC(=O)c1c(N)ssc1=S	34.9*	-6.2	-0.8	22.9	19.7	-11.1
COc1ccccc1NC(=O)CCC(=O)OCC(=O)c1ccc(C)c([N+](=O)[O-])c1	53.2*	-9.6	6.3	5.2	-409.8	-103.9
SMILES	OPRM1-OPRD1 inv	OPRM1-OPRD1 ag	HTR5A ag	HTR5A inv ctr	OPRM1-D1 inv cf	HTR5A inv count
CCn1c(C)cs/c1=N\S(=O)(=O)c1ccccc1	12.8	-2.2	6.2	-18.1	nt	nt
CN(C)C(=O)CSc1n[nH]c(=O)n1CCc1ccccc1	38.2*	-6.0	-1.9	2.8	-58.2	-2.9
O=C(N[C@H]1C/C=C\C[C@@H](CC(=O)N(CCO)Cc2ccccc2)C(=O)N[C@H](Cc2c[nH]c3ccccc23)COC1=O)OCC1c2ccccc2-c2ccccc21	10.8	-1.8	3.1	-13.6	nt	nt
CC1CN(C(=O)COC(=O)/C=C/c2ccc(C(F)(F)F)cc2)CC(C)O1 (centres undefined)	6.0	-1.4	6.8	-16.8	nt	nt
COc1cccc(-n2nc(C#N)c(Cl)cc2=O)c1	28.5*	-5.0	-5.2	13.7	-1.7	17.5
Cc1ccc(C(=O)COC(=O)CCC(=O)Nc2cccc(Cl)c2)cc1[N+](=O)[O-]	51.6*	-12.4	-7.0	16.7	31.6*	6.6
COc1ccc2nc(N(Cc3ccccc3)C(=O)CCNC(C)=O)sc2c1	11.2	-2.1	5.9	-14.7	nt	nt
O=c1[nH]c(-c2ccccn2)nc2sc(-c3ccccc3)cc12	33.0*	-6.4	2.1	-6.1	6.1	1.8
O=C(C1=C(O)C(=O)N(CCN2CCOCC2)C1c1ccco1)c1cc2ccccc2o1 (centres undefined)	33.6*	-6.3	0.9	-3.7	-102.0	-40.4
COc1ccc(Cl)cc1NC(=O)c1cc(-c2ccccc2O)n[nH]1	-71.4	11.9	-0.2	0.4	nt	nt
O=C(NC1CCCCCC1)c1cccs1	2.7	-0.5	3.0	-42.5	nt	nt
Cc1cc(C)cc(OCC(=O)NNC(=S)NC(=O)C2CC2)c1	38.6*	-7.5	-4.3	9.0	-236.6	-13.8
CCCCC(=O)NC(=S)Nc1ccccc1C(=O)Nc1ccccc1	29.9*	-5.5	-2.5	10.2	8.4	2.4
Cc1ccccc1C(=O)N1CCC(C(=O)N2CCCc3ccccc32)CC1	-0.7	0.2	1.8	-4.5	nt	nt
CN(C)CC(=O)c1ccc(-c2ccccc2)cc1	33.5*	-6.1	-1.0	0.1	-41.8	-12.0
O=c1c2cc(Cl)ccc2[nH]c(=S)n1Cc1ccccn1	72.2*	-12.0	-8.7	23.1	55.2*	9.7
O=C1Nc2ccccc2C1=Nc1cccc([N+](=O)[O-])c1	48.1*	-8.3	1.0	-3.9	-137.7	-11.8
Cc1ccc(NC(=O)C(Nc2ccccc2)c2ccccc2)cc1 (centres undefined)	18.7	-3.7	-7.0	18.2	nt	nt
CCOC(=O)C(OC(=O)c1sc(=S)n(C)c1C)C(C)=O (centres undefined)	39.4*	-7.3	-1.3	3.7	21.5	18.3
O=C1CCC([N+](=O)[O-])C(c2ccccc2F)N1 (centres undefined)	14.8	-2.6	-2.1	8.2	nt	nt
O=C(COC(=O)c1cnccn1)c1ccc([N+](=O)[O-])cc1	22.0	-4.2	-2.2	-19.9	nt	nt
CN(c1ccccc1C(=O)Nc1ccc(S(=O)(=O)N2CCOCC2)cc1)S(=O)(=O)c1ccccc1	33.2*	-6.5	3.1	4.9	-3.2	-15.4
O=C(CCNC(=O)c1ccco1)Nc1ccc(Cl)cc1	1.3	-0.2	0.1	-0.4	nt	nt
OCC[C@H]1C[C@H](O)[C@@H](O)[C@@]2(CCCc3ccccc3O2)O1	18.6	-3.2	-4.8	13.0	nt	nt
COc1ccc(N=C2C(=O)Nc3ccc(C)c(Br)c32)cc1	69.5*	-13.9	-1.6	6.1	-51.7	-3.4
